A selection: hits, their analogues and other compounds. The true share with any hit is near 4.4%.
HPGD block – blocks human HPGD enzyme activity | hit rate 4.3% among 150,000 | P15428 | Potency, µM, for inactives: at the top dose activity change, negative = inhibition, most hits filed as inhibitors | purified HPGD, NADH fluorescence kinetic, PGE2 substrate | AID 894; active = well fitted inhibition curve with a large enough effect, not every such curve was filed as active; inconclusive = small, poorly fitted or top-dose-only effect, or another doubt; inactive = no such curve, though single readings can be large or run the other way
Target sequence (P15428 whole entry, looked up): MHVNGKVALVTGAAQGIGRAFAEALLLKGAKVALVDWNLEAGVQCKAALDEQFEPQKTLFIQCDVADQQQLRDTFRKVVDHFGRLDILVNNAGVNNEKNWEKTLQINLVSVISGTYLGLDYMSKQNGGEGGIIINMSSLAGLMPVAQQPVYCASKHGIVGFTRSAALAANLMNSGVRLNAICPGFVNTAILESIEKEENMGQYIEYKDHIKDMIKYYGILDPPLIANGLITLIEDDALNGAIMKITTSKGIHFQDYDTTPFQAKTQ
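NADH formation kinetics: reaction with 30 uM PGE2 and 1 mM NAD+ (final), 20 nM enzyme, Tris-HCl pH 8 with Tween 20, after 15 min compound preincubation at room temperature. Fluorescence change, last versus first of five reads.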
p53ts 39C kill – cytotoxicity in p53ts cells at nonpermissive temperature | H1299-p53A138V viability at 39C, ATP luminescence, 24 h | Potency, µM (titrated, usually from 46.1 µM), for inactives: at the highest dose activity change, negative = cell killing, usual class: cytotoxic | hit rate 1.5% among 130,000; also: nearly all actives have a fitted effect of over 55% in size
12-hLO inh – blocks human 12-lipoxygenase activity; P18054; purified 12-hLO, xylenol orange hydroperoxide absorbance; hit rate 0.12% among 150,000; AID 1452; Potency, µM (top dose mostly 57.1 µM), inactives show at the highest dose activity change, negative = inhibition, usual class: inhibitors; also: nearly all actives have a fitted effect of over 55% in size
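Purified human 12hLO (150 nM), preincubated 15 min with compound, then 40 uM arachidonic acid for 30 min, room temperature, Hepes pH 7.0 with 0.01% Triton X-100. Hydroperoxide detected by ferrous iron/xylenol orange; 573/405 nm absorbance ratio gives reaction progress.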
p53ts 32C kill – p53ts cell cytotoxicity, permissive temperature. H1299-p53A138V at 32C, ATP luminescence viability, 24 h. Potency, µM (doses to about 46.1 µM), for inactives: top-dose activity change, negative = cytotoxicity, actives largely listed as cytotoxic. hit rate 0.93% among 130,000;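 also: 0% = DMSO and -100% = full killing by reference compound; nearly all actives have a fitted effect of over 55% in size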
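Cells: H1299 p53ts (A138V), 600/well, pre-incubated 16–30 h at 37C. Cpd up to 46 uM, 24 h, 32C. Readout: ATPlite luminescence, 20 min RT. Normalization: DMSO vs tamoxifen 100 uM. AC50 by Hill equation.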
* = called active by the depositor; ? = inconclusive; / = no result given; ! = not active in a repeat; [ ] = dose if it differs, or a comment. Unless noted, calls follow the shape of the dose curve; as a rule, active = well fitted curve in the direction sought with a large enough effect; inconclusive = small, poorly fitted or top-dose-only effect, or another doubt; inactive = no such curve, though single readings can be large; an effect the other way counts as inactive or inconclusive. Unless noted, % is scaled to controls: 0 for no effect and ±100 for the full control effect; potency is read from the fitted curve at half-maximal effect.

SMILES	HPGD block	p53ts 39C kill	12-hLO inh	p53ts 32C kill
COc1cc(OC)c(C2CC(=O)N3CN(c4ccccc4C)CSC3=C2C#N)cc1OC (stereo unspecified)	8.9µM*	1%	-11%	-9%
Cc1ccc(N2C(=O)CC(N(O)C3CC(=O)N(c4ccc(C)cc4)C3=O)C2=O)cc1 (stereo unspecified)	32µM*	/	?	/
NCCC[C@@H](CC(=O)N[C@@H]1CCCC[C@H]1C(=O)N[C@H](CC(=O)N[C@@H](CCC(=O)O)CC(=O)O)Cc1c[nH]c2ccccc12)NC(=O)C[C@H](CO)NC(=O)[C@@H]1CCCC[C@H]1N	-10%	/	-2%	/
N#Cc1c(C(F)(F)F)cc(-c2cccs2)nc1SCC(=O)Nc1cccc(Br)c1	/	13µM*	/	-15%
C[C@H]1/C=C\CC(=O)OC[C@H](C)C(=O)N2CCC[C@@H]2C(=O)OC1	/	0%[9.22 µM]	/	1%[9.22 µM]
Cc1ccc(CN2C(=O)C(C)(C)Oc3ccc(C(=O)N4CCCCC4)cc32)cc1	32µM*	5%	-8%	7%
O=C1S/C(=C/c2ccc(N3CCOCC3)o2)C(=O)N1Cc1ccc(F)cc1	-8%	/	?	/
CCOc1ccc(C(=O)NCC(c2ccc3c(c2)OCO3)N2CCN(C)CC2)cc1 (stereo unspecified)	/	-23%	/	1%
Cn1c(=O)c2[nH]c(SCCN3CCOCC3)nc2n(C)c1=S	5.6µM*	5%[9.22 µM]	3%[11.4 µM]	-2%[9.22 µM]
Cc1cc(C(=O)CSc2nnc(NCc3ccccc3)s2)c(C)n1C	18µM*	-28%	-10%	-6%
Cc1cccc(C)c1NC(=O)c1sc(-n2nc(C)c(Cc3ccccc3)c2C)nc1C	/	19%	/	-3%
CC1CCc2c(C(=O)Nc3nccs3)csc2C1 (stereo unspecified)	7.1µM*	/	-14%	/
COC1=C(OC)C(=O)c2ccccc2C1=O	?	4µM*	-3%	6.3µM*
Cc1c(Cc2ccc3c(c2)OCO3)sc(NC(=O)c2cccc3ccccc23)c1C(N)=O	14µM*	/	-3%	/
COc1cccc2oc(-c3ccc(O)cc3)cc(=O)c12	-25%	7.9µM*	-3%	6.3µM*
CCN(C(=O)c1cc2c(s1)-c1c(C)cccc1OC2)c1ccccc1F	/	-17%	/	9%
CCOC(=O)c1cccc(NS(=O)(=O)c2ccc(-c3cnc(C4CC4)o3)cc2)c1	/	-23%	/	7%
COc1ccc(CCNC(=O)c2ccc3c(c2)CCN3S(=O)(=O)c2ccc(C)cc2)cc1OC	/	-17%	/	-2%
CCOc1ccc2sc(NS(=O)(=O)c3ccc(OC)c(OC)c3)nc2c1	16µM*	-1%	-5%	5%
CCOC(=O)C1=C(C)OC(N)=C(C#N)C1c1ccc(O)c(OC)c1 (stereo unspecified)	-14%	/	-5%	/
COc1ccc(S(=O)(=O)/N=C2/NC(=O)/C(=C/c3ccco3)S2)cc1	?	/	-26%	/
CC(=O)OCC1=C(C(=O)O)N2C(=O)C(NC(=O)Cc3cccs3)C2SC1 (stereo unspecified)	20µM*	-11%	-3%	0%
Cc1cc(C)nc(SCNC(=O)c2ccc(Cl)cc2)n1	28µM*	/	-7%	/
CCOc1ccc(CNc2cc(C)nc3nc(-c4cccc(C)c4)nn23)cc1OC	/	7.9µM*	/	-28%
COc1ccc(/C=N\n2nnc3ccccc32)cc1	-9%	10µM*	-3%	13µM*
SMILES	HPGD block	p53ts 39C kill	12-hLO inh	p53ts 32C kill
Cc1cnc(CNc2nc(-c3ccc(N(C)C)cc3)nc3ccccc23)cn1	-16%	10µM*	-16%	10µM*
CCCn1nnnc1NC(=O)CSc1ccc(Cl)cc1	16µM*	-28%	-8%	-17%
Cc1ccccc1OCc1n[nH]c(=S)n1Cc1ccccc1	14µM*	/	-23%	/
COC(=O)C(NC(=O)CC(C)C)(Nc1nc2c(s1)CCCC2)C(F)(F)F (stereo unspecified)	/	-2%	/	2%
CO[C@H]1C=CO[C@@]2(C)Oc3c(C)c(O)c4c(O)c(c(C=NN5CCN(C)CC5)c(O)c4c3C2=O)NC(=O)C(C)=CC=C[C@H](C)[C@H](O)[C@@H](C)[C@@H](O)[C@@H](C)[C@H](OC(C)=O)[C@@H]1C	25µM*	/	-27%	/
COC(=O)C(NC(=O)COc1ccccc1)(Nc1nc2c(s1)CCCC2)C(F)(F)F (stereo unspecified)	35µM*	7%	0%	3%
COc1ccc(N(CC(=O)NCCc2ccccc2)S(=O)(=O)c2ccccc2)c(OC)c1	/	28%	/	0%
S=C1NCCc2ccccc2C1c1ccccc1Cl (stereo unspecified)	-7%	0%	-27%	9%
CCSC1=N/C(=C\c2ccc(C)s2)C(=O)S1	-21%	/	-9%	/
O=C(NCc1ccc(Cl)cc1)C1CCC(CNc2c(N3CCCCC3)c(=O)c2=O)CC1 (stereo unspecified)	-28%	/	-2%	/
Cc1ccc(S(=O)(=O)Nc2nc3ccc(S(=O)(=O)N4CCCC4)cc3s2)cc1	13µM*	13%	-16%	9%
O=S(=O)(c1ccc(Br)cc1)c1nc(-c2ccco2)oc1SCc1ccccc1F	/	-2%	/	4%
Cc1ccc(S(=O)(=O)N2CCC(C(=O)OC(C)C(=O)NCc3ccc4c(c3)OCO4)CC2)cc1 (stereo unspecified)	18µM*	-11%	-4%	0%
CCOC(=O)CCCSc1nc2sc3c(c2c(=O)[nH]1)CCC3	3.5µM*	/	2%	/
CC(C)c1ccc(OC(=O)c2cc(-c3ccc4c(c3)OCCO4)on2)cc1	/	20µM*	/	13µM*
Cn1c(=O)c(-c2cccs2)nc2cncnc21	/	-6%	/	-6%
CC1CCN(c2c(NCc3ccc(C(=O)NCC4COc5ccccc5O4)cc3)c(=O)c2=O)CC1 (stereo unspecified)	/	2%	/	4%
CCOC(=O)c1cc(S(=O)(=O)Nc2ccc(OC(F)(F)F)cc2)[nH]n1	/	-14%	/	1%
C=CCn1c(N)c(C(=O)NCCC2=CCCCC2)sc1=S	14µM*	-22%	-19%	-7%
Cc1ccc(Cl)cc1NS(=O)(=O)c1ccc2oc(=O)c3ncn(C)c3c2c1	/	20µM*	/	?
Cc1c(C(=O)NC(=S)Nc2ccc(NC(=O)c3cccs3)cc2)oc2ccccc12	2.8µM*	/	?	/
Cc1ccc(C)c(CNC(=O)C2CCCCN2S(=O)(=O)c2ccc(F)cc2)c1 (stereo unspecified)	/	-11%	/	7%
COCCNc1nc(-c2ccc(N(C)C)cc2)nc2ccccc12	?	10µM*	-16%	13µM*
Cc1cc2c(cc1S(=O)(=O)CCC(=O)N1CCCC(C)C1)OCC(=O)N2 (stereo unspecified)	/	-25%	/	-1%
CCCCCSc1nnc(-c2ccc(Br)cc2)o1	/	29%	/	-3%
SMILES	HPGD block	p53ts 39C kill	12-hLO inh	p53ts 32C kill
COc1ccc(C)cc1NC(=O)c1c2c(nc3ccccc13)C(=O)N(C1CCCCC1)C2	/	10µM*	/	-22%
COc1ccc2c(c1)O[C@@H](c1ccc3c(c1)OCO3)[C@H](OC(=O)Nc1ccc(OC(F)F)cc1)C2=O	-3%	/	/	/
Cc1ccccc1-c1cc(Nc2ccc(F)cc2)ncn1	14µM*	-3%	-2%	1%
CCCCOc1ccc(CNC(=O)C2CCCN(c3nnc(-n4c(C)ccc4C)s3)C2)cc1 (stereo unspecified)	/	-11%	/	-5%
O=[N+]([O-])c1cc(-c2nc(-c3ccccc3)no2)ccc1NCc1cccnc1	/	-13%	/	-6%
Cc1nc(NC(=O)/C=C/c2ccccc2)sc1C(=O)N(C)C	-4%	/	-3%	/
Cc1ccc(-c2nc(C(=O)NCc3ccccc3Cl)c3n2CCCCC3)cc1	/	-4%	/	-5%
O=C(CCCCCN1C(=O)c2ccccc2C1=O)Nc1ccc(F)cc1	18µM*	7%	4%	7%
N#CC1=C2SCN(C3CCCCC3)CN2C(=O)CC1c1ccc(Br)cc1 (stereo unspecified)	/	41%	/	6%
Cc1ccc(NC(=O)CSc2nccn2C2CCCC2)cc1	/	-27%	/	4%
C=CCCCCCCCCCCCC(O)CC(O)COC(C)=O (stereo not drawn) (tested in a mixture with another compound)	-7%	-6%	-8%	3%

From PubChem BioAssay
